# Screen size: about 2,300 compounds; about 1,700 (74%) were called active. How the calls were made is not given here. The set was probably picked from earlier hits. This is one part of the list. Measured potencies and affinities stand elsewhere.
# Experiment: Mycobacterium tuberculosis H37Rv growth inhibition, no glycerol, confirmatory dose response (AID 449764);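 further: growth read after 7 days of incubation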
# Conditions: series mostly up to 100 µM
row,Compound,outcome
1,O=C1N/C(=N\N=C\c2ccccn2)SC1Cc1cccc(SC(F)F)c1 (configuration not stated),inactive
2,CCc1ccc(CCOc2ccc(CC3SC(=O)NC3=O)cc2)nc1 (configuration not stated),inactive
3,FC(F)(F)c1ccc(N2CCOCC2)c(Nc2nc3ccccc3n3cnnc23)c1,inactive
4,CCCCN(CCCC)c1nc(-c2ccncc2)nc2ccccc12,inactive
5,CSc1cc(-c2ccncc2)nc(-c2ccc(Cl)cc2)c1,inactive
6,O/N=C/c1ccc2ccccc2c1,inactive
7,Cc1ccc2c(c1)C(c1ccc(N3CCOCC3)cc1)=NNC(c1cccs1)=N2,inactive
8,CCc1ccc(/C=C/C(=O)c2cc(Br)ccc(=O)c2O)cc1,inactive
9,Cc1ccccc1-n1c(O)c(C=Nc2ccc3c(c2)OCO3)c(=O)[nH]c1=O,inactive
10,C=CCc1c(C)nc2ccc(C(=O)OCC)cc2c1Cl,inactive
11,CCn1c(SCC(=O)Nc2ccc3c(c2)oc2ccccc23)nnc1-c1ccc(N)cc1,inactive
12,O=S(=O)(c1ccc(Oc2ccc3oc4ccccc4c3c2)nc1)N1CCCC1,inactive
13,COc1ccc(-c2cc(O)cc(O)c2)cc1,inactive
14,CCCCOC1CC(c2ccc(OCc3ccc(OC)cc3)c(OC)c2)N(C)O1 (configuration not stated),inactive
15,CCCCCCOc1ccc(/C=C/C(=O)N2CCOCC2)cc1OC,inactive
16,O=[N+]([O-])/C=C/c1cn(Cc2ccccc2)c2ccccc12,inactive
17,Oc1ccc(/C=N/n2c3ccccc3c3ccccc32)cc1,inactive
18,Cc1ccc(Nc2nc(N)c([N+](=O)[O-])c(N3CCCC(C)C3)n2)cc1C (configuration not stated),inactive
19,Fc1cc(F)cc(Nc2nc(Cl)nc(NC3CCCC3)n2)c1,inactive
20,COc1ccc(NC(=O)ON=C2c3ccccc3-c3ccccc32)cc1,inactive
21,COc1ccc(N/C(=C2\CCCC2=O)C2CCCCC2)cc1,inactive
22,CC(C)(C)c1ccc(-c2nc3[nH]c(=O)cc(NC(=O)c4ccco4)n3n2)cc1,inactive
23,Cc1ccccc1C(=O)Nc1ccccc1C(=O)NCC(C)C,inactive
24,O=C1NCCC/C1=N\Nc1ccc(Br)cc1,inactive
25,CN1CCN(/N=C/c2c3ccccc3c(Cl)c3ccccc23)CC1,inactive
26,COc1ccccc1N1CCN(c2ccc(-c3ccccc3)nn2)CC1,inactive

row,Compound,outcome
1,COc1cc(C)ccc1OCCOc1c(C)cc(Cl)cc1Cl,inactive
2,O=c1oc(-c2ccccc2[N+](=O)[O-])nc2ccccc12,inactive
3,Cc1noc2ncnc(Sc3ccc(Cl)cc3)c12,inactive
4,O/N=C/c1cn(-c2ccc(Cl)cc2)nn1,inactive
5,Cc1ccc(Cl)cc1NC(=O)CN1CCN(S(=O)(=O)N2CCOCC2)CC1,inactive
6,CN1CCN(c2ccc(C(=O)c3cn(-c4ccc(F)c(Cl)c4)nn3)cc2)CC1,inactive
7,Cc1ccc2[nH]c3c(c2c1)CN(C(=O)CN1CCN(c2ccccn2)CC1)CC3,inactive
8,CCCCNC(=O)Nc1nnc(-c2ccc(OCC)cc2)o1,inactive
9,COc1cc(CNC(=O)CCCCCCC(C)C)ccc1O,inactive
10,CN(C)C=Nc1ccc2nn(-c3ccccc3)nc2c1,inactive
11,O=C(Nc1ccc(Cl)cc1)N(Cc1nc2ccccc2c(=O)[nH]1)Cc1cccs1,inactive
12,CCOc1ccc(N/C(C)=C/C(=O)c2ccc3c(c2)OCCO3)cc1,inactive
13,Cc1[nH]nc(SCC(=O)NCc2ccccc2)c1[N+](=O)[O-],inactive
14,CCC(C)n1c(NC(=O)c2ccccc2)c(C#N)c2nc3ccccc3nc21 (configuration not stated),inactive
15,COc1ccc(-c2oc3ccc(-c4ccc(OC)nc4)cc3c2C#CC2(O)CCCCC2)cc1,inactive
16,Cc1cc(=O)oc2cc(OC(=O)C3CCN(C(=O)c4ccc(F)cc4)CC3)ccc12,inactive
17,CC12CN3CCN(CC(C3)/C1=N\NC(=O)Nc1cccc(Cl)c1)C2,inactive
18,Cc1ccccc1-c1nc(CN2CCC(C(=O)NCCC3=CCCCC3)CC2)c(C)o1,inactive
19,Cc1ccc2nc(SCC(=O)Nc3ccc4c(c3)CCC4)[nH]c2c1,inactive
20,CCCc1cc2c(cc1NC(=O)c1ccccc1Cl)OCO2,inactive
21,Cc1sc2nc3c4ccccc4c(NCc4ccco4)nn3c(=O)c2c1C,inactive
22,Cc1ccc(C2CN(C)C3(C(=O)Nc4ccccc43)C23COc2ccccc2C3=O)cc1 (configuration not stated),inactive
23,CCOc1ccc(N=c2scc(-c3ccccc3)n2CCO)cc1,inactive
24,CC1(C)OC(=O)C(=NNc2ccc(Cl)cc2)C(=O)O1,inactive
25,Cc1cccc(CSc2nc3c(c(-c4cccs4)c2C#N)CN(C)CC3)c1,inactive
26,CC1(C)CC(=O)c2c(O)cc(OCc3ccc(Br)cc3)cc2O1,inactive

row,Compound,outcome
1,COC(=O)C(Cc1ccc(OC(=O)c2ccc(C(F)(F)F)cc2)cc1)N1Cc2ccccc2C1=O (configuration not stated),inactive
2,O=C(CNC(=O)c1ccc(Cl)cc1)c1ccc(Cl)cc1,inactive
3,Cc1ccsc1/C=N/Nc1ccc(F)cc1F,inactive
4,CCOC(=O)c1ccc(N=Cc2nc3ccccc3n2C)cc1,inactive
5,CC1(C)CC(=O)c2cc(C(=O)NNc3ccccc3)c(=O)n(-c3ccccc3)c2C1,inactive
6,Cn1cnnc1SCc1ccc(-c2ccc(Br)cc2)o1,inactive
7,O=C(Nc1ccc(CN2CCOCC2)cc1)c1ccc(-c2cc(Cl)ccc2Cl)o1,inactive
8,CCOC(=O)c1ccc(N=C2S/C(=C\c3cc(C)n(-c4cccnc4)c3C)C(=O)N2C)cc1,inactive
9,O=C(COC(=O)C1CC2CCCC(C1)C2=O)NNC(=O)c1ccccc1F (configuration not stated),inactive
10,C(=C\c1ccccc1)/C=N/Nc1nc2ccccc2s1,inactive
11,CC1(c2ccc(Cl)c(Cl)c2)NC(=S)N2C1NC(=S)N2c1ccccc1 (configuration not stated),inactive
12,CC(=O)Oc1c(C)cc(Cl)cc1C(=O)Nc1ccc([N+](=O)[O-])cc1Cl,inactive
13,CCCc1nc2oc(C(=O)OCC)c(N)c2c2c1COC(C)(C)C2,inactive
14,O=C1c2ccccc2C(=O)N1Nc1ccccc1,inactive
15,CCc1noc(C)c1C(=O)Nc1nc(-c2ccc(F)cc2)c(C)s1,inactive
16,COc1ccc(-c2nc(NC(=O)c3[nH]c(C)c(C(C)=O)c3C)sc2C)cc1,inactive
17,CCCCOP(=O)(OCCCC)C(Nc1ccc(C(=O)OCC)cc1)c1ccncc1 (configuration not stated),inactive
18,CCOC(=O)c1ccc(Nc2cc3ccccc3c(=O)[nH]2)cc1,inactive
19,Cc1ccc(C)c2nc(N3CCCC3)c(C#N)cc12,inactive
20,N=c1c(C(=O)NC2CCCCC2)cc2c(=O)n3ccccc3nc2n1Cc1ccc(F)cc1,inactive
21,Cc1ccc(S(=O)(=O)CNC(=S)c2ccc3ccccc3c2)cc1,inactive
22,O=C(NC1CCCCCC1)c1ccccc1-c1ccccc1,inactive
23,CCOC(=O)N1CCN(C(=O)COC(=O)C2CCN(S(=O)(=O)c3c(Cl)cccc3Cl)CC2)CC1,inactive
24,CCOc1ccccc1NC(=O)C12CC3CC(C1)CC(c1ccc(C)cc1)(C3)C2,inactive
25,COC(=O)CNC(=O)CSc1nc2sc(-c3ccccc3)cc2c(=O)n1-c1ccccc1,inactive
26,CCOc1ccc(-c2nn3c(-c4ccccc4)nnc3s2)cc1,inactive

row,Compound,outcome
1,Cc1ccccc1-c1nc2cc(N)ccc2o1,inactive
2,CCCCCCCCCCCCCCCC(=O)NCCO,inactive
3,CCCCCCCCCCNC(=O)C(=O)Nc1ccccn1,inactive
4,O=C(/C=C/c1ccco1)Nc1cccc(-c2nc3ccccc3[nH]2)c1,inactive
5,COc1ccc(OC(=O)c2cc3cc(Cl)ccc3oc2=O)cc1,inactive
6,N/C(Cc1ccc([N+](=O)[O-])cc1)=N\OC(=O)c1ccc2ccccc2c1,inactive
7,Cc1cccc(C)c1OCC(=O)Nc1cccc(-c2nnc(-c3ccccc3)o2)c1,inactive
8,O=C(Nc1nc2c(s1)CCCC2)c1cc(-c2ccc3c(c2)OCO3)nc2ccccc12,inactive
9,Cc1cc(N2CCN(C(=O)Nc3ccccc3C#N)CC2)c2ccccc2n1,inactive
10,COc1ccc(N=N/C(=C\O)C(=O)c2cccs2)cc1,inactive
11,Cc1ccc(C(=O)O/N=C(\N)c2ccc(Br)cc2)cc1C,inactive
12,CCOCCCNS(=O)(=O)c1ccc(NC(=O)N2c3ccccc3Sc3ccccc32)cc1,inactive
13,COc1ccc(N=Cc2c(OC)ccc3ccccc23)cc1,inactive
14,COc1ccc(N=Cc2c(O)cc(C)oc2=O)cc1,inactive
15,CCOc1ccc(NC(=O)N(C2CCCCC2)C(C)c2ccncc2)cc1 (configuration not stated),inactive
16,CCOc1ccc(N=C(NC#N)SCC(=O)NC2CC2)cc1,inactive
17,CCOc1ccc(N=CC2=C(O)CC(c3ccco3)CC2=O)cc1 (configuration not stated),inactive
18,C=CCN1CC[C@]23c4c5ccc(O)c4O[C@H]2/C(=N/NC(=O)c2ccccc2)CC[C@@]3(O)[C@H]1C5,inactive
19,COc1ccc(N=Cc2c[nH][nH]c2=O)cc1,inactive
20,Cn1c(N)c(C(=O)COC(=O)c2ccc([N+](=O)[O-])o2)c(=O)n(C)c1=O,inactive
21,O=C(c1n[nH]c(=O)c2ccccc12)N1CCN(C2c3ccccc3-c3ccccc32)CC1,inactive
22,COCCN=C1Sc2nc3ccc(C)cc3cc2CN1Cc1ccco1,inactive
23,C#CCCc1cscc1/C=[N+](\[O-])c1ccc(C(=O)OCC)cc1,inactive
24,O=C(O)c1ccccc1C(=O)NNc1ccc(Cl)cc1Cl,inactive

# — PubChem BioAssay AID449764 (Southern Research Specialized Biocontainment Screening …, 2010)
